Source: article PMC5540273 (PLoS ONE, 2017)

How the values were obtained:
Conditions in all cases: concentration: 1 μM,replicates: in singlicate; n = 1
[1] = test system: RPS6KA4(Kin.Dom.1-N-terminal)
[2] = test system: RPS6KA4(Kin.Dom.2-C-terminal)
[3] = test system: RPS6KA5(Kin.Dom.1-N-terminal)
[4] = test system: RPS6KA5(Kin.Dom.2-C-terminal)
[5] = test system: T1, RSK1(Kin.Dom.1-N-terminal)
T1 construct: gene RPS6KA1

[6] = test system: T2, RSK1(Kin.Dom.2-C-terminal)
T2 construct: gene RPS6KA1

[7] = test system: T3, RSK2(Kin.Dom.1-N-terminal)
T3 construct: gene RPS6KA3

[8] = test system: T4, RSK2(Kin.Dom.2-C-terminal)
T4 construct: gene RPS6KA3

[9] = test system: T5, RSK3(Kin.Dom.1-N-terminal)
T5 construct: gene RPS6KA2

[10] = test system: T6, RSK3(Kin.Dom.2-C-terminal)
T6 construct: gene RPS6KA2
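Further: KINOMEscan kinase panel screen.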

| Compound | %Inh [1] [%] | %Inh [2] [%] | %Inh [3] [%] | %Inh [4] [%] | %Inh [5] [%] | %Inh [6] [%] | %Inh [7] [%] | %Inh [8] [%] | %Inh [9] [%] | %Inh [10] [%] |
| --- | --- | --- | --- | --- | --- | --- | --- | --- | --- | --- |
| COc1cc2ncn(-c3cc(OCC4CCCCC4)c(C(N)=O)s3)c2cc1OC [GSK204559] | 7 | 0 | 28 | 0 | 8 | 0 | 7 | 30 | 22 | 8 |
| CCNCC(Cc1ccccc1)NC(=O)c1cc(Br)c(-c2ccnc3[nH]ccc23)s1.Cl.Cl (stereo not shown) [GSK1383280] | 67 | 21 | 43 | 22 | 21 | 18 | 42 | 0 | 10 | 1 |
| CCCC(=O)Nc1n[nH]c2ncccc12 [SB-601436] | 3 | 3 | 0 | 0 | 0 | 0 | 19 | 0 | 0 | 0 |
| Cn1cc(-c2cccc3c(N)c(C(N)=O)nnc23)cn1 | 53 | 30 | 21 | 13 | 0 | 0 | 23 | 44 | 21 | 0 |
| C[C@@H]1CNc2c(sc3ccc4nc(-c5ccc(O)cc5)ccc4c23)C(=O)N1 | 6 | 98.8 | 2 | 17 | 6 | 12 | 58 | 70 | 12 | 47 |
| Cn1ccc2ncnc(Oc3ccc(NC(=O)Nc4cnn(C(C)(C)C)c4)c(Cl)c3)c21 | 0 | 5 | 32 | 0 | 0 | 27 | 11 | 0 | 0 | 9 |
| Cc1nnc(-c2ccc3occ(-c4ccc(S(C)=O)cc4)c3n2)o1 (stereo not shown) | 0 | 0 | 9 | 0 | 0 | 14 | 0 | 0 | 0 | 3 |
| CC(=O)Nc1nc2cnc(Nc3cc(NC(=O)c4cccc(CC(C)(C)C#N)c4)ccc3C)nc2s1 | 0 | 2 | 13 | 0 | 5 | 0 | 0 | 26 | 0 | 0 |
| COc1ccc(Nc2nccc(N3CCC(NC(=O)c4cccc(C#N)c4)C3)n2)cc1 (stereo not shown) [GSK1379730] | 15 | 0 | 5 | 0 | 0 | 0 | 0 | 18 | 0 | 2 |
| NC(=O)c1ccc(-c2cc3ncnc(SCC(=O)O)c3s2)cc1 | 0 | 24 | 7 | 0 | 0 | 0 | 1 | 0 | 2 | 7 |
| CS(=O)(=O)Nc1ccc(-c2ccnc3[nH]ccc23)cc1 [GSK993273] | 0 | 94.1 | 0 | 86 | 17 | 55 | 35 | 29 | 19 | 54 |
| CCOC(=O)N1CCC(n2cnc(-c3ccc(F)cc3)c2-c2ccnc(N)n2)CC1 [SB-219952] | 6 | 7 | 1 | 0 | 11 | 32 | 23 | 0 | 8 | 36 |
| CS(=O)c1ccc(-c2coc3ccc(-c4n[nH]c(=O)o4)cc23)cc1 (stereo not shown) | 26 | 85 | 13 | 14 | 0 | 36 | 13 | 0 | 9 | 28 |
| COc1cccc(C2=C(Nc3cccc(Cl)c3)C(=O)NC2=O)c1 [SB-341556] | 11 | 0 | 5 | 0 | 28 | 24 | 25 | 11 | 1 | 0 |
| CSc1nccc(-c2c(-c3ccc(F)cc3)ncn2CCCN2CCOCC2)n1.Cl [SB-217146] | 27 | 0 | 0 | 4 | 3 | 17 | 46 | 0 | 0 | 18 |
| CN(c1ccc2c(c1)nc(NCc1ccc(F)cc1)n2C)c1ccnc(Nc2ccc(CS(C)(=O)=O)cc2)n1.Cl [GW813244] | 12 | 0 | 0 | 4 | 0 | 32 | 31 | 0 | 9 | 28 |
